Results reported in PubChem BioAssay AID1159580 (chemical genetic matrix, 2015).
About 2,000 (36%) of roughly 5,500 compounds were called active. Not shown: some 18% with an inconclusive outcome. Cut-off read from the data, not from the text of the source: active = normalized growth mostly below about 0.91 (no sharp cut-off); inconclusive = no clear call, values can overlap the other calls; inactive = mostly above about 0.92. The list shows a part of the results.

Test: chemical genetic growth profiling, strain panel (AID 1159580);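 note: tested at 20 µM; growth read once vehicle control cultures reached saturation at 30 °C; 1 = growth at the plate median or of vehicle wells; lower values mean less growth of the strain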
Settings: growth OD

Measured: normalized growth

COc1ccc([C@@H]2CC(=O)c3c(O)cc(O)cc3O2)cc1O
inactive: S. cerevisiae deletion strains, locus YJR043C, strain POL32, stronger effect = lower value 0.966 | S. cerevisiae deletion strains, locus YJR066W, strain TOR1, stronger effect = lower value 0.95 | S. cerevisiae deletion strains, locus YJR075W, strain HOC1, stronger effect = lower value 1.03 | S. cerevisiae deletion strains, locus YKL009W, strain mrt4, stronger effect = lower value 1.01 | S. cerevisiae deletion strains, locus YKL068W, stronger effect = lower value 0.998 | S. cerevisiae deletion strains, locus YKL085W, strain MDH1 (second series), stronger effect = lower value 0.99 | S. cerevisiae deletion strains, locus YKL085W, strain MDH1, stronger effect = lower value 0.99 | S. cerevisiae deletion strains, locus YKL160W, strain elf1, stronger effect = lower value 0.954 | S. cerevisiae deletion strains, locus YKR001C, strain vps1, stronger effect = lower value 1 | S. cerevisiae deletion strains, locus YKR026C, strain gcn3, stronger effect = lower value 0.982 | S. cerevisiae deletion strains, locus YKR091W, strain srl3, stronger effect = lower value 0.973 | S. cerevisiae deletion strains, locus YLL001W, strain dnm1, stronger effect = lower value 0.947 | S. cerevisiae deletion strains, locus YLL026W, stronger effect = lower value 0.993 | S. cerevisiae deletion strains, locus YLL041C, strain sdh2, stronger effect = lower value 0.982 | S. cerevisiae deletion strains, locus YLR027C, strain aat2, stronger effect = lower value 1 | S. cerevisiae deletion strains, locus YLR039C, strain RIC1, stronger effect = lower value 1.06 | S. cerevisiae deletion strains, locus YLR058C, strain SHM2, stronger effect = lower value 1.01 | S. cerevisiae deletion strains, locus YLR102C, strain apc9, stronger effect = lower value 1.01 | S. cerevisiae deletion strains, locus YLR113W, strain HOG1, stronger effect = lower value 1.02 | S. cerevisiae deletion strains, locus YLR221C, strain rsa3, stronger effect = lower value 0.959 | S. cerevisiae deletion strains, locus YLR258W, strain gsy2, stronger effect = lower value 0.977 | S. cerevisiae deletion strains, locus YLR262C, strain YPT6 (second series), stronger effect = lower value 0.972 | S. cerevisiae deletion strains, locus YLR262C, strain YPT6, stronger effect = lower value 1.03 | S. cerevisiae deletion strains, locus YLR268W, strain sec22, stronger effect = lower value 1.06 | S. cerevisiae deletion strains, locus YLR320W, strain mms22, stronger effect = lower value 0.93 | S. cerevisiae deletion strains, locus YLR330W, strain CHS5, stronger effect = lower value 1.01 | S. cerevisiae deletion strains, locus YLR342W, strain FKS1 (second series), stronger effect = lower value 0.979 | S. cerevisiae deletion strains, locus YLR342W, strain FKS1, stronger effect = lower value 0.976 | S. cerevisiae deletion strains, locus YLR357W, strain rsc2, stronger effect = lower value 0.953 | S. cerevisiae deletion strains, locus YLR370C, strain arc18, stronger effect = lower value 0.97 | S. cerevisiae deletion strains, locus YLR371W, strain rom2, stronger effect = lower value 1.01 | S. cerevisiae deletion strains, locus YLR384C, strain iki3, stronger effect = lower value 0.972 | S. cerevisiae deletion strains, locus YLR418C, strain cdc73, stronger effect = lower value 0.937 | S. cerevisiae deletion strains, locus YML016C, strain PPZ1, stronger effect = lower value 1 | S. cerevisiae deletion strains, locus YML032C, strain rad52, stronger effect = lower value 0.991 | S. cerevisiae deletion strains, locus YML120C, strain ndi1, stronger effect = lower value 0.974 | S. cerevisiae deletion strains, locus YML124C, strain tub3, stronger effect = lower value 1.01 | S. cerevisiae deletion strains, locus YMR058W, strain fet3, stronger effect = lower value 0.969 | S. cerevisiae deletion strains, locus YMR078C, strain ctf18, stronger effect = lower value 1.01 | S. cerevisiae deletion strains, locus YMR125W, strain sto1, stronger effect = lower value 0.96 | S. cerevisiae deletion strains, locus YMR129W, stronger effect = lower value 0.988 | S. cerevisiae deletion strains, locus YMR205C, strain PFK2, stronger effect = lower value 0.952 | S. cerevisiae deletion strains, locus YMR223W, strain ubp8, stronger effect = lower value 0.978 | S. cerevisiae deletion strains, locus YMR231W, strain pep5, stronger effect = lower value 0.98 | S. cerevisiae deletion strains, locus YMR263W, strain SAP30, stronger effect = lower value 1.03 | S. cerevisiae deletion strains, locus YMR307W, strain GAS1, stronger effect = lower value 0.952 | S. cerevisiae deletion strains, locus YNL067W, strain RPL9B, stronger effect = lower value 1.03 | S. cerevisiae deletion strains, locus YNL071W, strain lat1, stronger effect = lower value 0.979 | S. cerevisiae deletion strains, locus YNL183C, strain NPR1, stronger effect = lower value 0.944 | S. cerevisiae deletion strains, locus YNL209W, strain ssb2, stronger effect = lower value 0.986 | S. cerevisiae deletion strains, locus YNL233W, strain BNI4, stronger effect = lower value 1 | S. cerevisiae deletion strains, locus YNL248C, strain rpa49, stronger effect = lower value 0.97 | S. cerevisiae deletion strains, locus YNL250W, strain rad50, stronger effect = lower value 1.02 | S. cerevisiae deletion strains, locus YNL271C, strain bni1, stronger effect = lower value 1.01 | S. cerevisiae deletion strains, locus YNL298W, strain CLA4, stronger effect = lower value 1.02 | S. cerevisiae deletion strains, locus YNL307C, strain MCK1, stronger effect = lower value 1.01 | S. cerevisiae deletion strains, locus YNL322C, strain KRE1 (second series), stronger effect = lower value 0.987 | S. cerevisiae deletion strains, locus YNR049C, strain mso1, stronger effect = lower value 0.973 | S. cerevisiae deletion strains, locus YNR052C, strain pop2, stronger effect = lower value 1.02 | S. cerevisiae deletion strains, locus YOL012C, strain htz1 1.12 | S. cerevisiae deletion strains, locus YOL147C, strain pex11, stronger effect = lower value 0.998 | S. cerevisiae deletion strains, locus YOR001W, strain rrp6, stronger effect = lower value 0.988 | S. cerevisiae deletion strains, locus YOR061W, strain CKA2, stronger effect = lower value 1 | S. cerevisiae deletion strains, locus YOR069W, strain VPS5, stronger effect = lower value 1 | S. cerevisiae deletion strains, locus YOR070C, strain gyp1, stronger effect = lower value 0.975 | S. cerevisiae deletion strains, locus YOR080W, strain dia2, stronger effect = lower value 0.979 | S. cerevisiae deletion strains, locus YOR083W, strain WHI5, stronger effect = lower value 0.934 | S. cerevisiae deletion strains, locus YOR106W, strain vam3, stronger effect = lower value 0.946 | S. cerevisiae deletion strains, locus YOR136W, strain idh2, stronger effect = lower value 1.01 | S. cerevisiae deletion strains, locus YOR144C, strain elg1, stronger effect = lower value 0.999 | S. cerevisiae deletion strains, locus YOR184W, strain ser1, stronger effect = lower value 0.986 | S. cerevisiae deletion strains, locus YOR231W, strain MKK1, stronger effect = lower value 1.02 | S. cerevisiae deletion strains, locus YOR265W, strain rbl2, stronger effect = lower value 0.983 | S. cerevisiae deletion strains, locus YOR270C, strain vph1, stronger effect = lower value 0.933 | S. cerevisiae deletion strains, locus YOR290C, strain snf2, stronger effect = lower value 0.924 | S. cerevisiae deletion strains, locus YOR316C, strain cot1, stronger effect = lower value 1 | S. cerevisiae deletion strains, locus YPL051W, strain arl3, stronger effect = lower value 0.967 | S. cerevisiae deletion strains, locus YPL055C, strain LGE1, stronger effect = lower value 1.02 | S. cerevisiae deletion strains, locus YPL078C, strain atp4, stronger effect = lower value 0.952 | S. cerevisiae deletion strains, locus YPL106C, strain sse1, stronger effect = lower value 0.965 | S. cerevisiae deletion strains, locus YPL240C, strain hsp82, stronger effect = lower value 0.997 | S. cerevisiae deletion strains, locus YPL256C, strain CLN2, stronger effect = lower value 1.03 | S. cerevisiae deletion strains, locus YPR119W, strain clb2, stronger effect = lower value 1.01 | S. cerevisiae deletion strains, locus YPR141C, strain kar3, stronger effect = lower value 1.01 | S. cerevisiae deletion strains, locus YPR163C, strain tif3, stronger effect = lower value 1.01 | S. cerevisiae deletion strains, locus YPR167C, strain met16, stronger effect = lower value 1 | S. cerevisiae deletion strains, strain wtn01, stronger effect = lower value 1.03 | S. cerevisiae strains, strain wild type, stronger effect = lower value 1.01
